The full ranking holds about 81,000 sequences; the median of “one-hybrid fitness for binding NBS DNA” is about -0.1, and the highest 2% start at about 0.36. The list comes from a sample in which the highest values are over-represented; it also holds similar and randomly drawn sequences.
B1: Caulobacter ParB omega fusion; a variant is named by its letters at X, in order, B8GW30 (parent)
chain: MESVVVGEPGMSEGRRGLGRGLSALLGEVDAAPAQAPGEQLGGSREAPIEILQRNPDQPRRTFREEDLEDLSNSIREKGVLQPILVRPSPDTAGEYQIVAGERAWRAAQRAGLKTVPIMVRELDDLAVLEIGIIENVQRADLNVLEEALSYKVLMEKFERTQENIAQTIGKSXSHVANXMRLLXLPDEVQSYLVSGELTAXHARAIAAAADPVALAKQIIEGGLSVRETEALARKAPNLSAGKSKGGRPPRVKDTDTQALESDLSSVLGLDVSIDHRGSTGTLTITYATLEQLDDLCNRLTRGI

Variants of: B1
Assay: one-hybrid fitness for binding NBS DNA (the Noc-binding site; scaled: cognate 1, non-cognate 0); higher = stronger binding
Conditions: with NBS DNA site
Method in brief: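 Values were rescaled so that cognate is 1 and non-cognate is 0. Each is a fitness, the log change in a variant's read ratio to wild type from Illumina reads of plasmids before and after selection, with three replicate libraries pooled and variants under 10 reads dropped. Selection of the Caulobacter ParB libraries, four specificity codons randomised, used E. coli USO with a HIS3 reporter, site 19 bp from the promoter, on M9-minus-histidine with 0.1 mM IPTG and 5 mM 3-AT for 48 hours at 37°C.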

| Variant | one-hybrid fitness for binding NBS DNA |
| --- | --- |
| FQVR | ≤ 0.2 |
| TYLE | ≤ 0.2 |
| YVWI | ≤ 0.2 |
| RSSA | ≤ 0.2 |
| RCSA | 0.232 |
| RRSA | 0.605 |
| RSTA | ≤ 0.2 |
| RRTA | 0.619 |
| RRGA | 0.664 |
| RPGA | ≤ 0.2 |
| RSYA | ≤ 0.2 |
| RCTA | 0.238 |
| RCYA | 0.24 |
| RRYA | 0.684 |
| RCGA | 0.259 |
| AHHE | ≤ 0.2 |
| WMIS | ≤ 0.2 |
| DNAG | ≤ 0.2 |
| VKPI | ≤ 0.2 |
| VNAV | ≤ 0.2 |
| CCMW | ≤ 0.2 |
| QMGI | ≤ 0.2 |
| TSPL | ≤ 0.2 |
| RQFK | ≤ 0.2 |
| VLYA | ≤ 0.2 |

| Variant | one-hybrid fitness for binding NBS DNA |
| --- | --- |
| QHGK | ≤ 0.2 |
| IVPF | ≤ 0.2 |
| PKES | ≤ 0.2 |
| VFPS | ≤ 0.2 |
| FLQS | ≤ 0.2 |
| QVPL | ≤ 0.2 |
| LTRI | ≤ 0.2 |
| GFGY | ≤ 0.2 |
| SVNC | ≤ 0.2 |
| RLRA | 0.295 |
| RSHA | ≤ 0.2 |
| RRCA | 0.584 |
| RRRA | 0.671 |
| RRHA | 0.66 |
| RRWA | 0.546 |
| RCCA | 0.268 |
| RPWA | ≤ 0.2 |
| RCWA | ≤ 0.2 |
| RPCA | ≤ 0.2 |
| RARA | 0.309 |
| RCHA | 0.307 |
| PPGV | ≤ 0.2 |
| IQLC | ≤ 0.2 |
| EVWT | ≤ 0.2 |
| YTCT | ≤ 0.2 |

| Variant | one-hybrid fitness for binding NBS DNA |
| --- | --- |
| YRGS | ≤ 0.2 |
| DVKL | ≤ 0.2 |
| HVRW | ≤ 0.2 |
| NNGC | ≤ 0.2 |
| KTNT | 0.226 |
| RSQA | ≤ 0.2 |
| RCMA | ≤ 0.2 |
| RPMA | ≤ 0.2 |
| RRIA | 0.552 |
| RCQA | 0.238 |
| RRQA | 0.695 |
| RRLA | 0.584 |
| RRPA | 0.282 |
| RSLA | ≤ 0.2 |
| RCLA | ≤ 0.2 |
| RCIA | ≤ 0.2 |
| RRMA | 0.591 |
| APCY | ≤ 0.2 |
| TLCF | ≤ 0.2 |
| NTLF | ≤ 0.2 |
| CLPC | ≤ 0.2 |
| DMHR | ≤ 0.2 |
| GSQM | ≤ 0.2 |
| RCEA | ≤ 0.2 |
| RSEA | ≤ 0.2 |

| Variant | one-hybrid fitness for binding NBS DNA |
| --- | --- |
| RREA | 0.44 |
| STQW | ≤ 0.2 |
| SNSF | ≤ 0.2 |
| WTSV | ≤ 0.2 |
| QTKQ | 0.568 |
| QTVQ | 0.534 |
| QTIQ | ≤ 0.2 |
| QTWQ | ≤ 0.2 |
| YDNH | ≤ 0.2 |
| MVEY | ≤ 0.2 |
| KRHS | 0.464 |
| KRHN | ≤ 0.2 |
| KRHD | ≤ 0.2 |
| KRIS | 0.308 |
| KRDH | ≤ 0.2 |
| KRAD | ≤ 0.2 |
| KRFS | 0.358 |
| KRAS | 0.409 |
| KRES | 0.264 |
| KRRH | 0.422 |
| KRYS | 0.447 |
| KRRP | ≤ 0.2 |
| GYTL | ≤ 0.2 |
| SSDL | ≤ 0.2 |
| SLMH | ≤ 0.2 |

| Variant | one-hybrid fitness for binding NBS DNA |
| --- | --- |
| HKYA | ≤ 0.2 |
| YCMR | ≤ 0.2 |
| HEIR | ≤ 0.2 |
| KRSN | ≤ 0.2 |
| KRQN | ≤ 0.2 |
| KRSH | 0.205 |
| KRRN | 0.217 |
| KRRS | 0.549 |
| KRNH | 0.265 |
| KRNS | 0.453 |
| KRSS | 0.421 |
| KRQS | 0.443 |
| KRQH | 0.221 |
| KCRS | 0.216 |
| KRDS | 0.28 |
| VPML | ≤ 0.2 |
| PIAK | ≤ 0.2 |
| QDVN | ≤ 0.2 |
| APGE | ≤ 0.2 |
| GIHG | ≤ 0.2 |
| KCYL | ≤ 0.2 |
| KRWH | ≤ 0.2 |
| KRCN | ≤ 0.2 |
| KRWN | ≤ 0.2 |
| KRCH | ≤ 0.2 |

| Variant | one-hybrid fitness for binding NBS DNA |
| --- | --- |
| KRWS | 0.436 |
| KRCS | 0.387 |
| WTHQ | ≤ 0.2 |
| AAML | ≤ 0.2 |
| VNPF | ≤ 0.2 |
| GHPM | ≤ 0.2 |
| CVHG | ≤ 0.2 |
| RNRS | 0.491 |
| RNYS | ≤ 0.2 |
| RNRT | 0.391 |
| RNKD | ≤ 0.2 |
| RNRP | ≤ 0.2 |
| RNKT | 0.46 |
| RNYT | ≤ 0.2 |
| RNDT | ≤ 0.2 |
| RNVT | ≤ 0.2 |
| YKHS | ≤ 0.2 |
| KGVE | ≤ 0.2 |
| RIGS | 0.369 |
| RMGS | 0.461 |
| RLGD | ≤ 0.2 |
| RIGN | ≤ 0.2 |
| RLGS | 0.419 |
| RSGS | 0.419 |
| RMGD | ≤ 0.2 |

| Variant | one-hybrid fitness for binding NBS DNA |
| --- | --- |
| RIGP | ≤ 0.2 |
| RLGP | ≤ 0.2 |
| RMGP | ≤ 0.2 |
| RSGD | ≤ 0.2 |
| RSGN | ≤ 0.2 |
| CRQG | ≤ 0.2 |
| LDLL | ≤ 0.2 |
| AGNM | ≤ 0.2 |
| AITP | ≤ 0.2 |
| AYSK | ≤ 0.2 |
| DEHT | ≤ 0.2 |
| IPES | ≤ 0.2 |
| ERQV | ≤ 0.2 |
| QYAC | ≤ 0.2 |
| KLFS | ≤ 0.2 |
| RHER | 0.235 |
| EADR | ≤ 0.2 |
| KFKV | ≤ 0.2 |
| RHGD | ≤ 0.2 |
| RAGN | ≤ 0.2 |
| RTGS | 0.491 |
| RTGD | ≤ 0.2 |
| RTGN | ≤ 0.2 |
| RHGS | 0.368 |
| RKGD | ≤ 0.2 |

| Variant | one-hybrid fitness for binding NBS DNA |
| --- | --- |
| RAGS | 0.466 |
| RAGD | ≤ 0.2 |
| RKGS | 0.576 |
| RKGN | ≤ 0.2 |
| RHGN | ≤ 0.2 |
| LATQ | ≤ 0.2 |
| NNCL | ≤ 0.2 |
| PCCV | ≤ 0.2 |
| VENS | ≤ 0.2 |
| FMGS | ≤ 0.2 |
| DHPH | ≤ 0.2 |
| KDLT | ≤ 0.2 |
| ENHG | ≤ 0.2 |
| NCII | ≤ 0.2 |
| SQRK | ≤ 0.2 |
| MVPG | ≤ 0.2 |
| RFGS | ≤ 0.2 |
| RCGS | 0.482 |
| RPGS | ≤ 0.2 |
| GNMC | ≤ 0.2 |

— a collection of fitness landscapes (doi:10.1016/j.celrep.2020.107928)
